Values joined by “and” are separate entries in the source; they are usually repeats but may differ in a detail not shown here. Identical values can stand only once. Results filed as inconclusive are left out. The source holds several records for some structures; these can differ, active in one and inactive in another. Active and inactive are the calls of the source. The call rests on the fitted dose curve.
Assay: Primary qHTS to identify inhibitors of SARS-CoV-2 cell entry (AID 1645846); further: nearly all actives have a fitted effect of over 45% in size
Conditions: SARS-CoV-2 pseudovirus cell entry assay, luminescence; activity change, negative = inhibition: at 57.1 µM (top of the series) unless noted; series mostly up to 57.1 µM
Description: Assay Provider: Wei Zheng, Ph.D.
National Center for Advancing Translational Sciences, National Institute of Health, Rockville, MD.
SARS-CoV-2 spike protein, within the viral envelope, mediates viral attachment and infection of host cells. The SARS-CoV-2 spike protein specifically binds to the host receptor ACE2 (Angiotensin-converting enzyme 2). This interaction promotes endocytosis of the viral particle, additional events lead to viral-host cell membrane fusion and release of the viral contents, allowing viral replication.
While SARS-CoV-2 requires BSL-3 facilities for live virus work, pseudotyped partices (PP) that incorporate SARS-CoV-2 spike proteins without replication elements could facilitate studies on viral entry mechanisms in a BSL-2 setting. This PP cell entry assay could also enable screening of small molecule compound libraries in BSL-2 setting to identify inhibitors of SARS-CoV-2 cell entry.
PROTOCOL TABLE (format as described by Inglese J, Shamu CE and Guy RK. 2007)
SEQUENCE No. (e.g., 1, 2, 3, etc.); […] (e.g., Cells, Incubation, Reagent, etc.); VALUE and DESCRIPTION.
1. Cells. Seed 1500 HEK293-ACE2 cells (Expi293F with stable expression of human ACE2) in 2 uL/well media (DMEM, 10% FBS, 1x L-glutamine, 1x Pen/Strep, 1 ug/ml puromycin) in white 1536-well assay plates (Greiner #782073).
2. Incubation. Incubate at 37C with 5% CO2 overnight (~16 h).
3. Compounds. Dispense 23 nL/well compounds in DMSO via pin transfer.
4. Incubation. Incubate for 1 hr at 37C 5% CO2.
5. Reagent. Dispense 2 uL/well of SARS-CoV-2-S pseudotyped particles. [a] PPs are produced with murine leukemia virus pseudotyping. [b] SARS-CoV-2-S is Wuhan-Hu-1 sequence (BEI #NR-52420) with C-terminal 19 amino acid truncation.
6. Centrifuge. […]
7. Incubation. Incubate at for 48 hr at 37C 5% CO2
8. Centrifuge. Remove supernatant with gentle centrifugation using a Blue Washer (BlueCat Bio).
9. Reagent. Dispense 4 uL/well of Bright-Glo Luciferase detection reagent (Promega #E2620).
10. Incubation. Incubate for 5 min at room temperature.
11. Detection. Read luminescence signal (Viewlux plate reader, PerkinElmer). Data was normalized with wells containing SARS-CoV-2-S PP as 100%, and wells containing bald PP (no fusion protein) as 0%.
For `NNCCc1ccccc1`, the “outcome” value was “inactive”.
With `CCC1=C[C@@H]2CN(C1)Cc1c([nH]c3ccccc13)[C@@](C(=O)OC)(c1cc3c(cc1OC)N(C)[C@H]1[C@@](O)(C(=O)OC)[C@H](OC(C)=O)[C@]4(CC)C=CCN5CC[C@]31[C@@H]54)C2` the Potency was 2.82 µM (active) and the activity change, negative = inhibition was -90.3%.
In the case of `OCCN1CCN(CCCN2c3ccccc3Sc3ccc(C(F)(F)F)cc32)CC1`, the “outcome” value is reported as “inactive”.
In the case of `CO[C@@]12[C@H](COC(N)=O)C3=C(C(=O)C(C)=C(N)C3=O)N1C[C@@H]1N[C@@H]12`, the Potency is reported as 4.47 µM (active) and the activity change, negative = inhibition is reported as -40.7%.
`CC(N)C12CC3CC(CC(C3)C1)C2` (stereo unspecified) showed an activity change, negative = inhibition of -7.42%.
In the case of `CC(S)C(=O)NCC(=O)O` (stereo unspecified), the “outcome” value is reported as “inactive” and the activity change, negative = inhibition is reported as -22.2%.
In the case of `CC(=O)O[C@]1(C(C)=O)CC[C@H]2[C@@H]3C=C(C)C4=CC(=O)CC[C@]4(C)[C@H]3CC[C@@]21C`, the “outcome” value is reported as “inactive” and the activity change, negative = inhibition is reported as -12.1%.
In the case of `NNc1nncc2ccccc12`, the “outcome” value is reported as “inactive” and the activity change, negative = inhibition is reported as 83.2% [at 27.1 µM].
With `Cc1ccc(S(=O)(=O)NC(=O)NN2CC3CCCC3C2)cc1` (stereo unspecified) the Potency was “inactive”.
For `CCCCCOC(=O)Nc1nc(=O)n([C@@H]2O[C@H](C)[C@@H](O)[C@H]2O)cc1F`, the Potency was “inactive”.
Compound `COC(=O)C1=C(C)NC(C)=C(C(=O)OCC(C)C)C1c1ccccc1[N+](=O)[O-]` (stereo unspecified) has an activity change, negative = inhibition of -96.9%.
In the case of `CN(C)[C@@H]1C(=O)C(C(N)=O)=C(O)[C@@]2(O)C(=O)C3=C(O)c4c(O)ccc(Cl)c4[C@@H](O)[C@H]3C[C@@H]12`, the “outcome” value is reported as “inactive”.
With `Cc1oncc1C(=O)Nc1ccc(C(F)(F)F)cc1` the activity change, negative = inhibition was -15.8% and the “outcome” value was “inactive”.
Work on `CN(Cc1cnc2nc(N)nc(N)c2n1)c1ccc(C(=O)N[C@@H](CCC(=O)O)C(=O)O)cc1` yielded an activity change, negative = inhibition of -94.2%.
For `C=C(c1ccc(C(=O)O)cc1)c1cc2c(cc1C)C(C)(C)CCC2(C)C`, the activity change, negative = inhibition was -6.82% and the “outcome” value was “inactive”.
In the case of `NCC(O)c1ccc(O)cc1` (stereo unspecified), the “outcome” value is reported as “inactive”.
With `COC(=O)Nc1nc2ccc(C(=O)c3ccccc3)cc2[nH]1` the activity change, negative = inhibition was -67.2% and -34.4%.
With `CCC1(c2ccccc2)C(=O)NCNC1=O` the activity change, negative = inhibition was -9.71% and the “outcome” value was “inactive”.
In the case of `Cc1[nH]c(=O)c(C#N)cc1-c1ccncc1`, the Potency is reported as “inactive”.
With `COc1cc(Cc2cnc(N)nc2N)cc(OC)c1OC` the “outcome” value was “inactive”.
For `C=C1CC[C@@]2(O)[C@H]3Cc4ccc(O)c5c4[C@@]2(CCN3CC2CC2)[C@H]1O5`, the “outcome” value was “inactive”.
With `CC(=O)SC[C@@H](C)C(=O)N1CCC[C@H]1C(=O)N[C@@H](Cc1ccccc1)C(=O)O` the activity change, negative = inhibition was -7.21%.
For `Nc1ccn([C@@H]2O[C@H](CO)[C@@H](O)C2(F)F)c(=O)n1`, the Potency was 3.16 µM (active) and the activity change, negative = inhibition was -96.3%.
With `N[C@@H](Cc1cc(I)c(Oc2cc(I)c(O)c(I)c2)c(I)c1)C(=O)O` the activity change, negative = inhibition was -14.2%.
In the case of `COC[C@@H](NC(C)=O)C(=O)NCc1ccccc1`, the “outcome” value is reported as “inactive”.
For `CCN(CC)CCNC(=O)c1cc(Cl)c(N)cc1OC`, the “outcome” value was “inactive”.
For `O=c1[nH]cc(F)c(=O)[nH]1`, the Potency was 11.2 µM (active) and 14.1 µM (active).
With `COc1ccccc1OCC(O)CN1CCN(CC(=O)Nc2c(C)cccc2C)CC1` (stereo unspecified) the activity change, negative = inhibition was 4.5% and -8.51%.
For `CCCc1cc(=O)[nH]c(=S)[nH]1`, the “outcome” value was “inactive” and the activity change, negative = inhibition was -37.3%.
With `CC(C)NCC(O)c1ccc(O)c(O)c1` (stereo unspecified) the “outcome” value was “inactive” and the activity change, negative = inhibition was -10.8%.

— PubChem BioAssay (NCATS)
Potency means the concentration at half of the fitted maximal effect.
